# Data reported in PubChem BioAssay AID686996 (Broad Institute, 2013).
# Out of some 350,000 compounds screened, about 1,900 (0.54%) were called active. This is one part of a sample in which actives are shown more often than they occur.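 Rule for the calls: active = mean inhibition across replicates at least about 35%, with every replicate also reaching that limit (limit read from the data); inconclusive = only one of the two criteria met; inactive = neither criterion met.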
# Target: Caspase-6 (Homo sapiens) (UniProt P55212)
# Assay: inhibition of CASP6 peptide cleavage – biochemical, VEID-R110 fluorescence, single point, set 2, primary screen (AID 686996);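 note: 0% = median of neutral control wells and 100% = no fluorescence left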
# Conditions: purified caspase-6, Z-VEID-R110 cleavage fluorescence; at 12.5 µM; hits give high values
# Sequence of Caspase-6 (Homo sapiens) (P55212 24-179 limits assumed): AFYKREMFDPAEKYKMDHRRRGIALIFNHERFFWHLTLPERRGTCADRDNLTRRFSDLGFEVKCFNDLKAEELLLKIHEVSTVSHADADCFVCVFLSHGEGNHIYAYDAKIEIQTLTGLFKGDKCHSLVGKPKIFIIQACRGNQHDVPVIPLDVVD
# Sequence of Caspase-6 (Homo sapiens) (P55212 194-293 limits assumed): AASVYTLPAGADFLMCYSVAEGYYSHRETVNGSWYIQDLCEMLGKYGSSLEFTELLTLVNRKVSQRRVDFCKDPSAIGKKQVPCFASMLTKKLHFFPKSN
row,Structure (SMILES),inhibition
1,Cc1noc(C)c1S(=O)(=O)N(C)C[C@H]1OCCCC[C@@H](C)Oc2ccc(NC(=O)C3CCCCC3)cc2C(=O)N([C@H](C)CO)C[C@@H]1C,-3.38% (inactive)
2,C=C1c2c(Cl)ccc(O)c2C(O)=C2C(=O)[C@]3(O)C(O)=C(C(N)=O)C(=O)[C@@H](N(C)C)[C@@H]3[C@@H](O)C12 (some centres not stated),73.9% (active)
3,COc1ccc2c3c([nH]c2c1)[C@H](CO)N(Cc1ccc(F)cc1)CC31CCN(Cc2ccccn2)CC1,-3.59% (inactive)
4,O=C(C1=C[C@@H](c2ccccc2)C[C@@H](OCCCCO)O1)N1CCN(Cc2ccccc2)CC1,-1.99% (inactive)
5,NC1=CC(=O)C(=O)c2cccnc21,93.8% (active)
6,CC(=O)N(C1=C(Cl)C(=O)c2ccccc2C1=O)c1ccc(C(=O)O)cc1,91% (active)
7,C[C@H](NC(=O)C[C@@H]1C[C@@H]2c3cc(NC(=O)Nc4ccc(C(F)(F)F)cc4)ccc3O[C@@H]2[C@H](CO)O1)c1ccccc1,-2.54% (inactive)
8,N#CC1=C(N)Oc2cc(N)ccc2C1c1ccccc1 (configuration not stated),37% (active)
9,O=C(C[C@@H]1C=C[C@H](NC(=O)C2CCOCC2)[C@H](CO)O1)NCc1ccncc1,-0.812% (inactive)
10,COc1ccc(Br)cc1/C=N/Nc1ccc(S(=O)(=O)Nc2ccccc2C(=O)O)cc1[N+](=O)[O-],49.3% (active)
11,C[C@@H]1CCCCO[C@H](CN(C)S(=O)(=O)c2ccc(Cl)cc2)[C@H](C)CN([C@H](C)CO)C(=O)c2cc(NC(=O)NC3CCCCC3)ccc2O1,-2.73% (inactive)
12,CC(C)NC(=O)N(C)C[C@H]1Oc2ccc(NS(C)(=O)=O)cc2CC(=O)N([C@@H](C)CO)C[C@H]1C,-2.92% (inactive)
13,CC(Oc1ccc2c(-c3ccccc3)cc(=O)oc2c1)C(=O)NC(Cc1c[nH]c2ccccc12)C(=O)O (configuration not stated),5.42% (inactive)
14,C[C@H](CO)N1C[C@H](C)[C@H](CN(C)Cc2ccc(C(F)(F)F)cc2)OCCCC[C@H](C)Oc2ccc(NS(=O)(=O)c3ccc(Cl)cc3)cc2C1=O,0% (inactive)
15,Cc1ccc(S(=O)(=O)N[C@H](CO)C(C)C)cc1,1.4% (inactive)
16,Cc1ccc(-c2cnc3c(c2)C(=O)N([C@H](C)CO)C[C@@H](C)[C@@H](CN(C)C(=O)CN(C)C)O3)cc1,-0.686% (inactive)
17,C[C@@H]1CN([C@@H](C)CO)C(=O)Cc2cc(NC(=O)CCN3CCOCC3)ccc2O[C@H]1CN(C)S(=O)(=O)c1ccccc1,-0.675% (inactive)
18,COc1ccc(NC(=O)Nc2ccc3c(c2)C(=O)N([C@@H](C)CO)C[C@@H](C)[C@@H](CN(C)S(=O)(=O)c2ccc(C)cc2)OCCCC[C@H](C)O3)cc1,-2.65% (inactive)
19,C[C@@H]1CN([C@@H](C)CO)C(=O)c2cc(C#CC3CC3)cnc2O[C@@H]1CN(C)C(=O)Cc1ccccn1,0.481% (inactive)
20,C[C@@H]1C[C@@H]2O[C@H]2/C=C\C=C\C(=O)Cc2c(Cl)c(O)cc(O)c2C(=O)O1,37.4% (active)
21,C[C@@H]1CCCCO[C@H](CN(C)C)[C@H](C)CN([C@@H](C)CO)C(=O)c2cc(NC(=O)Cc3ccccc3)ccc2O1,-0.443% (inactive)
22,O=C1C=CCCN1C(=O)/C=C/c1ccc(F)cc1,6.28% (inactive)
23,CC=Cc1ccc2n(c1=O)C[C@@H]1[C@@H](CO)[C@H](C(=O)N[C@H](C)c3ccccc3)N(C(=O)c3cnccn3)[C@H]21 (mixture of isomers),-3.98% (inactive)
24,O=C(Nc1ccc2c(c1)OCCO2)C1CCCC1,35.2% (active)

row,Structure (SMILES),inhibition
1,CC(C)(C)S(=O)N1Cc2cc(C(=O)NCCCN3CCOCC3)nc(-c3cccc(-c4cc5ccccc5o4)c3)c2[C@H]1CCO (some centres not stated),-2.64% (inactive)
2,C[C@H](CO)N1C[C@H](C)[C@H](CN(C)Cc2ccncc2)Oc2ccc(N(C)C)cc2C1=O,2.63% (inactive)
3,COc1ccc(C(=O)COC(=O)c2ccc([N+](=O)[O-])s2)cc1OC,0.899% (inactive)
4,COc1cccc(/C=C2\SC(=S)N(CCCC(=O)N3CCOCC3)C2=O)c1,-1.77% (inactive)
5,COc1ccc(S(=O)(=O)Nc2ccc3c(c2)CC(=O)N([C@@H](C)CO)C[C@@H](C)[C@@H](CN(C)C)O3)cc1,2.95% (inactive)
6,COc1ccc(S(=O)(=O)Nc2ccc3c(c2)CC(=O)N([C@@H](C)CO)C[C@@H](C)[C@@H](CN(C)C(=O)Nc2c(C)noc2C)O3)cc1,1.08% (inactive)
7,COc1ccc(OC)c(/C=C/C(=O)c2ccc3c(c2)OCO3)c1,2% (inactive)
8,CC(C(=O)Nc1ccc(O)c(C(=O)O)c1)N1C(=O)/C(=C/c2cccs2)SC1=S (configuration not stated),27.5% (inactive)
9,COc1ccc(C(=O)N2C[C@@H]3[C@H](c4ccccc42)[C@H](CO)N3Cc2ccc3c(c2)OCO3)cc1,-0.922% (inactive)
10,O=C(C[C@H]1CC[C@@H](NC(=O)Nc2ccc(F)cc2)[C@@H](CO)O1)NCCN1CCCC1,-1.07% (inactive)
11,Cc1ccc(NC(=O)OCCNC(=O)c2ccncc2)cc1,2.78% (inactive)
12,C[C@H](CO)N1C[C@H](C)[C@H](CN(C)C(=O)Nc2cccc(Cl)c2Cl)OCc2ccccc2-c2ccccc2C1=O,0.728% (inactive)
13,Cc1nc2ccccc2c(=O)n1-c1ccc(F)c(NC(=O)c2cccs2)c1,-0.817% (inactive)
14,C[C@@H]1CN([C@H](C)CO)C(=O)c2c(c3ccccc3n2C)-c2ccccc2CO[C@H]1CN(C)S(=O)(=O)c1ccccc1F,-0.557% (inactive)
15,Cc1nnc(SCC(=O)Nc2ccc(S(=O)(=O)Nc3ccc(Cl)nn3)cc2)s1,35.3% (active)
16,N#C[C@H]1[C@@H](c2ccccc2C2=CCCC2)[C@H](CO)N1C(=O)c1cccc(F)c1,0.224% (inactive)
17,CC(C)(C)[S@](=O)N1Cc2cc(C(=O)N3CCCCC3)nc(-c3cccc(-c4ccccc4F)c3)c2[C@@H]1CCO,-3.88% (inactive)
18,COc1ccc(S(=O)(=O)Nc2cccc3c2O[C@@H](CN(C)C(=O)Nc2ccccc2)[C@@H](C)CN([C@@H](C)CO)C3=O)cc1,-2.16% (inactive)
19,Cc1ccccc1NC(=O)Cn1c(=O)n(CC2CCCO2)c(=O)c2ccccc21 (configuration not stated),6.2% (inactive)
20,CCC(C)CN1C(=O)CN(S(C)(=O)=O)CC1(C)C(=O)Nc1ccc2c(c1)OCCO2 (configuration not stated),39.7% (active)
21,Oc1ccc(/C=N/N(Cc2ccccc2)c2ccccc2)cc1,-0.437% (inactive)
22,Cc1ccc(S(=O)(=O)Nc2ccc3c(c2)C(=O)N([C@@H](C)CO)C[C@@H](C)[C@H](CN(C)Cc2ccc(Cl)c(Cl)c2)OCCCC[C@@H](C)O3)cc1,-0.785% (inactive)
23,CN(C)C(=O)c1ccc(-c2ccccc2[C@@H]2[C@@H](C#N)N(C(=O)C3CCCC3)[C@H]2CO)cc1,2.13% (inactive)
24,CCNc1ccc(C(=O)OCC(=O)N2c3ccccc3NC(=O)C2(C)C)cc1[N+](=O)[O-],-5.89% (inactive)

row,Structure (SMILES),inhibition
1,O=S(=O)(c1ccccc1)N1[C@H](CO)[C@@H]2c3ccccc3NC[C@@H]21,-2.35% (inactive)
2,C[C@H](CO)N1C[C@H](C)[C@H](CN(C)Cc2cncnc2)Oc2cc(-c3ccccc3F)ccc2S1(=O)=O,-1.88% (inactive)
3,COc1ccc(-c2cc(=O)oc3cc(OCC(=O)N[C@@H](Cc4c[nH]c5ccccc45)C(=O)O)ccc23)cc1,5.8% (inactive)
4,Cc1ccccc1-c1ccc2c(c1)O[C@@H](CN(C)Cc1ccncc1)[C@@H](C)CN([C@H](C)CO)S2(=O)=O,2.69% (inactive)
5,Cc1cccc(S(=O)(=O)N2CC[C@@H]3[C@H]2c2cc(C#Cc4ccccc4F)ccc2N[C@@H]3CO)c1,4.39% (inactive)
6,C[C@H](CO)N1C[C@H](C)[C@H](CN(C)C(=O)C2CCC2)Oc2ncc(C#CCc3ccccc3)cc2C1=O,-2.13% (inactive)
7,O=S(=O)(c1cc(Cl)ccc1Cl)N1CCN(Cc2ccco2)CC1,4.43% (inactive)
8,C/C=C/c1ccc([C@H]2[C@@H](CO)N(C(C)=O)[C@H]2CNC(=O)c2ccncc2)cc1,-0.501% (inactive)
9,CO[C@H]1CN(C)C(=O)c2cc(NC(=O)Nc3c(C)noc3C)ccc2OC[C@@H](C)N(CCC(F)(F)F)C[C@H]1C,-1.87% (inactive)
10,C[C@H]1CN([C@@H](C)CO)C(=O)Cc2cc(NS(=O)(=O)c3ccccc3)ccc2O[C@@H]1CN(C)Cc1ccc(C(=O)Nc2ccccc2N)cc1,39.7% (active)
11,O=C(O)Cn1cnc2c(NCc3ccccc3)ncnc21,-2.69% (inactive)
12,COc1ccccc1CN1CC[C@@H]2[C@@H](CO)Nc3ccc(C#Cc4ccccc4)cc3[C@@H]21,0.663% (inactive)
13,CCCN1[C@H](C(=O)N2CCCCC2)[C@@H](CO)[C@@H]2Cn3c(ccc(-c4ccccc4F)c3=O)[C@@H]21,1.71% (inactive)
14,CC(=O)N1c2ccc(S(=O)(=O)N3CCC(C(=O)NCc4ccc(F)cc4)CC3)cc2CC1C (configuration not stated),22.3% (inactive)
15,CO[C@H]1CN(C)C(=O)c2ccc(NS(=O)(=O)c3ccccc3)cc2OC[C@H](C)N(Cc2nccs2)C[C@@H]1C,0.023% (inactive)
16,O=C(O)C(c1ccccc1)N1C(=O)/C(=C\c2ccc(-c3cccc(Cl)c3)o2)SC1=S (configuration not stated),89.6% (active)
17,O=C(C[C@@H]1CC[C@H]2[C@@H](COC[C@H](O)CN2C(=O)Nc2ccccc2)O1)NCc1ccccc1F,-1.64% (inactive)
18,CCOC(=O)c1ccc(NC(=O)Cc2cccs2)cc1,0.303% (inactive)
19,CC(C)NC(=O)N(C)C[C@@H]1Oc2ccc(NS(=O)(=O)c3cn(C)cn3)cc2C(=O)N([C@@H](C)CO)C[C@@H]1C,0.64% (inactive)
20,COc1ccc(Cl)cc1NC(=O)CCS(=O)(=O)c1cc2c(cc1C)NC(=O)CO2,0.689% (inactive)
21,Cc1ccc(-c2nn(-c3ccccc3)cc2/C=C2\SC(=S)N(CCCCCC(=O)O)C2=O)o1,49.9% (active)
22,CCOc1ccc(CCN2C(=O)c3cccnc3C2=O)cc1OCC,3.27% (inactive)
23,COC(=O)c1cccc(NC(=O)c2cccc(N3C(=O)CCC3=O)c2)c1,45% (active)
24,Cc1noc(C)c1NC(=O)N(C)C[C@H]1Oc2c(NC(=O)c3nc4ccccc4s3)cccc2C(=O)N([C@@H](C)CO)C[C@@H]1C,-1.84% (inactive)
